The campaign covered roughly 2,100 compounds. About 480 (23%) were called active. Roughly 5% stayed inconclusive and do not appear here.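 How the source made its calls: active means fitted curve reaches 40% activation at or below the top valid concentration, in every replicate test; inconclusive means replicate tests disagree on the call; inactive means the rest, including activity in the opposite direction.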 These entries were drawn from the full list. Results with a measured potency or affinity are listed apart.

Data on 27 compounds can be found in PubChem BioAssay AID720513 (Broad Institute, 2013).

The nature of the assay: activators raising PGC1a acetylation in cells, dose response, cell-based, cherry-picked samples, set 6 (AID 720513).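 Further: cells made to overexpress flag tagged PGC1a plus GCN5 acetyltransferase by viral infection.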 The note with it: U2OS PGC1a acetylation AlphaLISA, overnight, 0 = neutral, -100 = inhibitor control; series mostly up to 19.5 µM; activation (acetylation increase): at the top concentration. Background: Bead proximity is the source of the signal in Alpha formats.
As for `C[C@@H]1CN([C@H](C)CO)C(=O)c2cccc(NC(=O)C3CCCCC3)c2O[C@@H]1CN(C)CC1CCCCC1`, the “activation (acetylation increase)” value was 15.4% (inactive).
As for `CCOC(=O)c1ccc(-c2c(-c3cc(OC)c(OC)c(OC)c3)noc2C)cc1F`, the “activation (acetylation increase)” value was 1.34% (inactive).
For the compound `O=C(C[C@@H]1C=C[C@@H](NC(=O)Nc2ccc(F)cc2)[C@@H](CO)O1)NCCN1CCCC1`, the “activation (acetylation increase)” value is 24% (inactive).
`CC(C)c1nc2sc3c(NCc4ccco4)ncnc3c2c2c1COC(C)(C)C2`: the “activation (acetylation increase)” value is 31.6% (inactive).
On to `O=C(Nc1ccc(F)cc1)c1sc2cc(C(F)(F)F)cnc2c1-c1cccs1`, for which the “activation (acetylation increase)” value was 27.7% (inactive).
For `Cc1cccc(-c2ccc(C3[C@@H]4CN(C(=O)Nc5ccc(C(F)(F)F)cc5)C[C@H]3N4)cc2)c1` (some centres not stated), the “activation (acetylation increase)” value was -88.7% [at 21 µM] (inactive).
The same measure for `COc1cccc(-n2c(Cc3cc(=O)[nH]c(=O)[nH]3)nnc2SCc2cccc(C(F)(F)F)c2)c1`: 7.56% (inactive); for `COc1ccc(N(Cc2cc3cc(OC)ccc3[nH]c2=O)S(C)(=O)=O)cc1`: -12.8% (inactive).
Next, `COc1ccc(Oc2c(Cl)cnn(-c3ccccc3)c2=O)cc1`: -37.8% (inactive); `O=C(Nc1ccccc1)Nc1cc(Cl)cc(Cl)c1`: -60.1% (inactive); `C[C@H](CO)N1C[C@H](C)[C@@H](CN(C)C(=O)Nc2ccc(F)cc2)Oc2ncc(C#CC3CC3)cc2C1=O`: 23.6% (inactive).
In the case of `O=C(c1ccco1)N1CCN(c2ncnc3scc(-c4cccs4)c23)CC1`, the “activation (acetylation increase)” value is -40.8% (inactive).
With `COc1ccc(C2CC(c3cccs3)=NN2c2nc(C)c(C(C)=O)s2)cc1OC` (configuration not stated), the “activation (acetylation increase)” value is 28.7% (inactive).
In the case of `CCOC(=O)C1CCN(C(=O)CSc2ccc(Br)cc2)CC1`, the “activation (acetylation increase)” value was 15.1% (inactive).
Take `COc1ccccc1Oc1ccc2c(c1)C(=O)N(c1ccc(C)cc1)C2=O`: the “activation (acetylation increase)” value is -5.16% (inactive).
For the compound `O=C(O)c1cc(N2CCCCC2)ccn1`, the “activation (acetylation increase)” value is 4.78% (inactive).
In the case of `N#Cc1sc2nccc(Nc3ccccc3)c2c1N`, the “activation (acetylation increase)” value was -14.5% (inactive).
As to `c1ccc(N2CCN(C3CC4CCC3C4)CC2)cc1` (configuration not stated), the “activation (acetylation increase)” value was 8.45% (inactive).
As to `COc1ccc(C(=O)Nc2ccc(S(=O)(=O)Nc3cc(C)nc(C)n3)cc2)cc1`, the “activation (acetylation increase)” value was -8.33% (inactive).
In the case of `Cc1ccc(OC[C@H](O)[C@H](C)NC(C)C)c2c1CCC2`, the “activation (acetylation increase)” value was 6.66% (inactive).
The same measure for `CN(C)c1ccc(Sc2ccc3nc(N)nc(N)c3c2)cc1`: 64.2% (inactive).
As for `O=C(Nc1cccc(F)c1)N1CC(=O)N2[C@@H](CO)[C@@H](c3ccc(C#Cc4cccnc4)cc3)[C@@H]2C1`, the “activation (acetylation increase)” value was -25.7% (inactive).
For `CCCCCSc1nnc(C)c(=O)[nH]1`, the “activation (acetylation increase)” value was 20% (inactive).
Take `O=C(CC1CC1)N[C@H]1CC[C@@H](CCNS(=O)(=O)c2ccc(Cl)cc2)O[C@@H]1CO`: the “activation (acetylation increase)” value is -6.68% (inactive).
Take `CCOC(=O)NC(=O)CSc1nnnn1-c1ccc(C)cc1`: the “activation (acetylation increase)” value was 16.1% (inactive).
For the compound `CCOC(=O)c1c(-c2ccco2)csc1NC(=O)COC(=O)c1cnccn1`, the “activation (acetylation increase)” value was 3.51% (inactive).
The same measure for `O=C(C[C@H]1CC[C@H](NC(=O)C2CCC2)[C@@H](CO)O1)NCC1CC1`: 31.1% (inactive).
